The record followed here is PubChem BioAssay (NCI).

The panel holds about 79,000 compounds, 15% with a hit somewhere; the sample as a whole holds those more often. Active and inactive are the calls of the source. Rule as the data show it: active = growth inhibition above about 70%; inactive = the rest.

The assay in a line: NCI Yeast Anticancer Drug Screen. Data for the mlh1 rad18 strain (AID 175). As to conditions: S. cerevisiae mlh1 rad18 strain growth inhibition; at 50.0 µM; stronger effect = higher value. A digest of the protocol:
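Inhibition values reflect reduced growth of mutant yeast versus vehicle-treated controls following compound exposure; the mutations affect DNA damage repair.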
Take `COc1cccc(NC(=O)CC(=O)NN2C(=O)/C(=C/c3ccc(N(CCC#N)CCC#N)cc3)N=C2c2cc([N+](=O)[O-])ccc2Cl)c1`: the growth inhibition was 14.6% (inactive).

Turning to `CC(C)(C)[Si](C)(C)OCCc1ccccc1C1CC2(S(=O)(=O)c3ccccc3)ON1CC2S(=O)(=O)c1ccccc1` (stereo not given), the growth inhibition is 21.4% (inactive).

For `Nc1ccc(N2N=C(N3CCCC3)CC2=O)cc1`, the growth inhibition was -23.4% (inactive).

As to `OCc1ccc2ccccc2n1`, the growth inhibition is 31.1% (inactive).

Turning to `COc1ccc(CCNC(=S)N/C=C(\C#N)S(=O)(=O)c2ccc(C)cc2)cc1OC`, the growth inhibition is -11.6% (inactive).

For the compound `O=C(/C=C\c1ccc(Cl)cc1)OCCCCOC(=O)/C=C/c1ccc(Cl)cc1`, the growth inhibition was 5.25% (inactive).

In the case of `Oc1ccccc1/C=N/Nc1nc(N/N=C/c2ccccc2O)nc(N/N=C/c2ccccc2O)n1`, the growth inhibition is 15.9% (inactive).

For `CC(C)CCCC(C)C1CCC2C3CC=C4CC(OC5CCC6(C)C(=CCC7C6CCC6(C)C(C(C)CCCC(C)C)CCC76)C5)CCC4(C)C3CCC12C` (stereo not given), the growth inhibition is 4.8% (inactive).

For `COc1ccc(N2C(=O)[C@@H]3[C@H](C2=O)c2[nH]c4ccccc4c2C2CCC(C(C)(C)C)C[C@@H]23)cc1` (stereo not given in full), the growth inhibition is 7.85% (inactive).

With `C=CCC1(C(C)C(O)c2cc(OC)c(OC)c(OC)c2)CC(O)C=CC12OCCO2` (stereo not given), the growth inhibition is 24.6% (inactive).

With `CCOc1ccc(N2C(=O)C(=O)C(C#N)(c3nc4ccccc4o3)C(=O)C2=O)cc1`, the growth inhibition is 15.2% (inactive).

For the compound `CC(=O)c1ccc(N2CCCCC2)cc1`, the growth inhibition is -14.4% (inactive).

For `CCOC(=O)c1ccc(Nc2cnc3ccc(C(F)(F)F)cc3n2)cc1`, the growth inhibition is -32.8% (inactive).

Turning to `Cc1ccc(C(=O)C(c2nc3n(c2O)/C(=N/C(=O)Nc2ccc(Cl)cc2)N=N3)c2nc3n(c2O)/C(=N/C(=O)Nc2ccc(Cl)cc2)N=N3)cc1`, the growth inhibition was -25.4% (inactive).

In the case of `CCCCS(=O)(=O)CCC(N)C(=O)O` (stereo not given), the growth inhibition was -11.5% (inactive).

Regarding `Clc1ccc(C2N3CCCCC3[C@@H]3c4[nH]c5ccccc5c4CCN23)cc1` (stereo not given in full), the growth inhibition was -8.5% (inactive).

Consider `O=C1NC(=O)C(c2ccc(Cl)c(Cl)c2)N1` (stereo not given), for which the growth inhibition is -3.55% (inactive).

Regarding `CCCC(C)C(=O)OCCOC` (stereo not given), the growth inhibition is 0% (inactive).

Consider `Cc1ccc(N=Cc2cc(Cl)cc(Cl)c2OC(=O)c2ccccc2)cc1C`, for which the growth inhibition was 93.3% (active).

Turning to `CN(Cc1ccccc1)C(=O)NC1CCCCC1`, the growth inhibition is 2.55% (inactive).

On to `c1ccc2c(-c3ccncc3)c3ccccc3cc2c1`, for which the growth inhibition was 20.3% (inactive).

Consider `C(=N/Nc1ccccc1)/c1ccco1`, for which the growth inhibition was 54.9% (inactive).

On to `CCCc1sc(NC(C)=O)nc1-c1ccccc1`, for which the growth inhibition is 10.2% (inactive).

Regarding `CC(=O)OC1CCC2(C)C(CCC3(C)C2CC=C2C4CC(C)(C)CCC4(C)CCC23C)C1(C)C` (stereo not given), the growth inhibition was -5.3% (inactive).

On to `CCOC(=O)C(C)c1nc2cc(C(F)(F)F)ccc2[nH]c1=O` (stereo not given), for which the growth inhibition is -21.2% (inactive).

As for `NC(=O)C(=O)NNC(=O)Nc1ccc(Cl)cc1`, the growth inhibition is 20.8% (inactive).

Take `CCCCC1OCCOC1C1COCCO1` (stereo not given): the growth inhibition is 6.7% (inactive).

`CC(=O)Oc1ccc(Nn2c3ccccc3c3ccccc32)c(C)c1`: the growth inhibition is 43% (inactive).

Turning to `CCCCCCCCC(=O)Nc1nc2nc[nH]c2c(=O)[nH]1`, the growth inhibition is -5.45% (inactive).

For the compound `CCC(CC)C(=O)OCCCCC1CCCO1` (stereo not given), the growth inhibition was -2.65% (inactive).

Take `CC(C)C(=O)OC1(Cc2cccc[n+]2C)CCCCC1`: the growth inhibition is 1.45% (inactive).

For the compound `CCCCCCn1ncc(=O)[nH]c1=O`, the growth inhibition is 8.9% (inactive).

On to `Cc1ccc(O)c(C)n1`, for which the growth inhibition is -2.9% (inactive).

For `N#C/C(=C\C1CCCC([N+](=O)[O-])C1)C1CCC([N+](=O)[O-])CC1` (stereo not given), the growth inhibition was 2.85% (inactive).

`CC(=O)c1cccc2c(C(C)=O)cccc12`: the growth inhibition was -15.1% (inactive).

Regarding `CN1C(=O)CC(c2ccc(Cl)cc2)C1=O` (stereo not given), the growth inhibition was 2.65% (inactive).

`C=CCNC(=S)N(Cc1ccccc1)Cc1ccccc1`: the growth inhibition was 86.5% (active).

`CC(C)(C)NCC(O)c1ccc(O)c(CO)n1` (stereo not given): the growth inhibition is -3.3% (inactive).

As to `O=S1(=O)C2C=CCC1C(Cl)CC2` (stereo not given), the growth inhibition was -5.25% (inactive).

For the compound `O=C1c2ccccc2-c2nc(/C=C/c3ccccc3)cc3c2c1nc1ccccc13`, the growth inhibition was -0.25% (inactive).
